The list is not random: actives were taken first. Their share in the collection is about 1%.
EBNA-1 inhibitor: blocks EBNA-1 binding to DNA | EBNA-1 DNA binding, fluorescence polarization | inhibition, % at 14.8 µM | 300,000 compounds, 0.34% hits | AID 1950; in the data active = inhibition above about 28%
MEX-5 binding: C. elegans MEX-5 TCR-2 RNA binding activity; Q9XUB2; MEX-5/FITC-TCR2 RNA binding, fluorescence polarization; active compounds read low; activity score (negative = inhibition of binding), % at 10 µM; 300,000 compounds, 0.38% hits; AID 1832;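 active = inhibition past about -25% in most replicates, and total fluorescence under double the plate's negative control median, limit read from the data; inconclusive = replicates evenly split on the limit, or fluorescence at least double controls; inactive = too little inhibition in most replicates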;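 note: 0% = DMSO and -100% = 5 µM competing unlabeled TCR2 RNA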
ZTA DNA inh: blocks Epstein-Barr virus ZTA, an EBNA-1 counter-screen | ZTA-DNA binding, fluorescence polarization | inhibition, % at 11 µM | 320,000 compounds, 0.15% hits; in the data active = inhibition above about 33%
Target sequence (P03206 whole entry, looked up): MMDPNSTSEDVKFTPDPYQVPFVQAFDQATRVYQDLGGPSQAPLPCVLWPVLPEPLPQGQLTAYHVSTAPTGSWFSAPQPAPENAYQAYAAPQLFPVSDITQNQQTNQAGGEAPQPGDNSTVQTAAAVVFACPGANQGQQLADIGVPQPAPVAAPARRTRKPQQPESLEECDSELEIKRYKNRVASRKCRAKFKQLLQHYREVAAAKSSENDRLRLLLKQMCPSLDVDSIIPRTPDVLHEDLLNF
EBV gp42 block: blocks Epstein-Barr virus glycoprotein 42 binding. 220,000 compounds, 0.42% hits. inhibition, % (tested at 21.74 µM). Fluorescence polarization binding assay, mP read-out; in the data active = inhibition above about 50%
Target sequence (Q1HVG2 whole entry, looked up): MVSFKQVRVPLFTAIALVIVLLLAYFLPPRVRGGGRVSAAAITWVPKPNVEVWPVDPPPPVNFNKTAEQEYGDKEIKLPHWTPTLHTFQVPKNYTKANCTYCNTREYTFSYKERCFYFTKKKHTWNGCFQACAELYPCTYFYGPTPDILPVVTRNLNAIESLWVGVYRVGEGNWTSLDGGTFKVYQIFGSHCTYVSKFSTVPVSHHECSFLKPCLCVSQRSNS
Zta DNA confirm: confirmation of Epstein-Barr virus ZTA DNA binding inhibitors. shares compounds with ZTA DNA inh. Zta-ZRE DNA binding, fluorescence polarization. inhibition, % at 11.1 µM. 320 compounds, 30% hits. AID 2361;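 active = mean inhibition across triplicate runs above the hit threshold derived for the original primary screen, cut at about 33% in these data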;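 note: 0% = Zta with DMSO and 100% = wells lacking Zta protein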
EBNA-1 counter: blocks EBNA-1 DNA binding in ZTA counter-screen. shares compounds with ZTA DNA inh. fluorescence polarization. inhibition, % at 14.8 µM. 320 tested, under 10 active; call rule not given here
* marks the source's active call; other numbers are inactive results.

How did CCOc1ccccc1-n1c(O)c(C=Nc2ccc(N(CC)CC)cc2)c(=O)[nH]c1=O do in these assays?
EBNA-1 inhibitor: 0; MEX-5 binding: -13; ZTA DNA inh: 37*; EBV gp42 block: -99; Zta DNA confirm: 5; EBNA-1 counter: 0

Results for O=C1NC(=O)N(Cc2ccc(F)cc2)C(=O)/C1=C\c1ccc(N2CCCC2)cc1 ?
EBNA-1 inhibitor: -2; MEX-5 binding: 2; ZTA DNA inh: 15; EBV gp42 block: -18

How did CCCCOP(=O)(OCCCC)/C(C#N)=C(/C)O do in these assays?
EBNA-1 inhibitor: -6; MEX-5 binding: -2; ZTA DNA inh: active; EBV gp42 block: -15; Zta DNA confirm: 0; EBNA-1 counter: -8

What do the screens show for `COc1ccc(N2C(=O)NC(=O)/C(=C\c3cn(C)c4ccccc34)C2=O)cc1`?
EBNA-1 inhibitor: -13; MEX-5 binding: -39*; ZTA DNA inh: -13

How did O=C(O)Cn1cc(/C=C2\C(=O)NC(=O)N(c3ccc(F)cc3)C2=O)c2ccccc21 do in these assays?
MEX-5 binding: -42*

Results for Cc1cccc(-n2c(O)c(C)c(=O)[nH]c2=S)c1 ?
MEX-5 binding: 21; EBV gp42 block: -3

What do the screens show for `COC(=O)Cn1cc(/C=C2\C(=O)NC(=O)N(c3ccc(OC)cc3)C2=O)c2ccccc21`?
EBNA-1 inhibitor: -19; MEX-5 binding: -54*; ZTA DNA inh: -14

Results for O=c1[nH]c2ccccc2c(=O)n1-c1ccc(Cl)cc1Cl ?
EBNA-1 inhibitor: 3; MEX-5 binding: 1; ZTA DNA inh: 35*; EBV gp42 block: -6; Zta DNA confirm: 6; EBNA-1 counter: -2

What do the screens show for `CCN(CC)c1ccc(N=Cc2c(O)n(-c3ccccc3C)c(=O)[nH]c2=O)cc1`?
EBNA-1 inhibitor: -7; MEX-5 binding: -4; ZTA DNA inh: 32; EBV gp42 block: -61

What do the screens show for `C=CCN1C(=O)NC(=O)/C(=C/c2cc3c4c(c2)CCCN4CCC3)C1=O`?
EBNA-1 inhibitor: -1; MEX-5 binding: -2; ZTA DNA inh: -6; EBV gp42 block: -92

How did O=C(C[N+]12CCC(CC1)C(C(O)(c1ccccc1)c1ccccc1)C2)c1ccc(Br)cc1 (stereo not drawn) do in these assays?
EBNA-1 inhibitor: 11; MEX-5 binding: 2; ZTA DNA inh: 0; EBV gp42 block: -13

What do the screens show for `CN1C(=O)C(=Cc2ccc(N3CCCCCC3)cc2)C(=O)N(C)C1=O`?
EBNA-1 inhibitor: 7; MEX-5 binding: 0; ZTA DNA inh: 7; EBV gp42 block: 84*

Results for COCCNC(=O)Cn1cc(/C=C2\C(=O)NC(=O)N(c3ccccc3F)C2=O)c2ccccc21 ?
EBNA-1 inhibitor: 10; MEX-5 binding: -86*; ZTA DNA inh: 10

How did CCS(=O)(=O)NCc1nnc2n1-c1ccc(Br)cc1C(c1ccccc1Cl)=NC2 do in these assays?
EBNA-1 inhibitor: 1; MEX-5 binding: 0; ZTA DNA inh: -1

Results for COc1ccc(N2C(=O)NC(=O)/C(=C/c3ccc(N4CCOCC4)cc3)C2=O)cc1 ?
EBNA-1 inhibitor: -1; MEX-5 binding: -4; ZTA DNA inh: 18; EBV gp42 block: -11

How did CCN(CC)c1ccc(N=Cc2c(O)n(-c3ccccc3)c(=O)[nH]c2=O)cc1 do in these assays?
EBNA-1 inhibitor: 10; MEX-5 binding: -18; ZTA DNA inh: 38*; EBV gp42 block: -45; Zta DNA confirm: 1; EBNA-1 counter: -4

What do the screens show for `O=C1CN=C(c2ccc[nH]2)c2cc(Cl)ccc2N1`?
EBNA-1 inhibitor: -11; MEX-5 binding: -1; ZTA DNA inh: -3; EBV gp42 block: -3

What do the screens show for `OC(CN1CCOCC1)c1csc2ccccc12` (stereo not drawn)?
EBNA-1 inhibitor: -2; MEX-5 binding: 2; ZTA DNA inh: 0

What do the screens show for `CCn1c(O)c(C=Nc2ccc(N3CCOCC3)c(Br)c2)c(=O)n(CC)c1=S`?
EBNA-1 inhibitor: -10; MEX-5 binding: 1; ZTA DNA inh: -1; EBV gp42 block: -12

Results for CCn1c(O)c(C=Nc2ccc(N3CCOCC3)cc2)c(=O)n(CC)c1=S ?
EBNA-1 inhibitor: 7; MEX-5 binding: inconclusive; ZTA DNA inh: -3; EBV gp42 block: 177*

What do the screens show for `O=C1NC(=S)NC(=O)C1=Cc1ccc2c(c1)CCN2CCCCl`?
EBNA-1 inhibitor: 20; MEX-5 binding: -1; ZTA DNA inh: 13; EBV gp42 block: 71*

How did O=c1[nH]c(=S)n(-c2ccc(Cl)cc2)c(O)c1C=Nc1ccc(N2CCOCC2)cc1 do in these assays?
EBNA-1 inhibitor: 2; MEX-5 binding: -41*; ZTA DNA inh: 30; EBV gp42 block: 45

What do the screens show for `CCc1nnc(NS(=O)(=O)c2ccc(N=Cc3c(O)n(-c4ccc(Cl)cc4)c(=O)[nH]c3=O)cc2)s1`?
EBNA-1 inhibitor: 5; MEX-5 binding: -28*; ZTA DNA inh: -4; EBV gp42 block: 4

How did O=c1[nH]c(=O)n(C2CCCCC2)c(O)c1C=Nc1ccc(N2CCOCC2)cc1 do in these assays?
EBNA-1 inhibitor: -1; MEX-5 binding: 0; ZTA DNA inh: -9; EBV gp42 block: -1

What do the screens show for `FC(F)(F)c1ccc(CNCCc2ccc3c(c2)OCO3)cc1`?
EBNA-1 inhibitor: 5; MEX-5 binding: -2; ZTA DNA inh: -3

How did COc1cc2[nH]c(=O)n(-c3cccc(Cl)c3)c(=O)c2cc1OC do in these assays?
EBNA-1 inhibitor: 2; MEX-5 binding: 3; ZTA DNA inh: -9; EBV gp42 block: -6
